Over roughly 35,000 sequences, “fluorescence intensity (a.u.)” has its median near 10,000; the highest 2% begin near 52,000. The entries come from a sample that favours the highest values as a whole.

The target in the assay is T1, OsWOX13 (Oryza sativa, UniProt Q5QMM3 1-267).
T1 sequence: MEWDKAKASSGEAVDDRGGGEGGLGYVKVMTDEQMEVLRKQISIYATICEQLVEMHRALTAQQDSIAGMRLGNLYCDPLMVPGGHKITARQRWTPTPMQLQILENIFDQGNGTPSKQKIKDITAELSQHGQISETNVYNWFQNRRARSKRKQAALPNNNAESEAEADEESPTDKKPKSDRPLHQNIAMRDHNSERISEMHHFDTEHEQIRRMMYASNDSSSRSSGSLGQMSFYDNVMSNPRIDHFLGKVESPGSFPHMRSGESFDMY
Kind of assay: protein-binding microarray (RPBM); PBS, 2% BSA, 51.3 ng/ul salmon testes DNA, 50 uM zinc acetate, 200 nM TF, 25 C, 1 h; high values mean tight binding. The following applies: protein: recombinant; tags: N-terminal polyhistidine and DsRed monomer fusion (pET32a); label: CyDye5-dUTP incorporated in the synthesized complementary strand; 3' TTTTT single-stranded linker to array surface; dsDNA, one strand shown. Put shortly: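 Transcription factors were each fused at the N-terminus to a polyhistidine tag plus DsRed and expressed in E. coli BL21-CodonPlus before Ni–NTA purification. Binding to a double-stranded custom Agilent array was carried out with 200 nM protein at 25 °C for 1 h in PBS, 2% BSA, salmon testes DNA and 50 µM zinc acetate. The binding signal is per-feature fluorescence intensity, in arbitrary units, on an Axon 4000B scanner.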
“TCGTATTTATGGCTAATTATTATTTCAGTGGTAGACGATTCGGAGTCACCTAGTGCAG”: the binding signal was 6670 fluorescence intensity (a.u.). Turning to “TACACTAATTAATTAAGCATTAATCGTGGGAAGAGTAACGCGGAGTCACCTAGTGCAG”, the binding signal was 47000 fluorescence intensity (a.u.). Take “TTGCATGTTTGTGGATTGATACATTAGATATTGATCTATCCGGAGTCACCTAGTGCAG”: the binding signal is 3540 fluorescence intensity (a.u.). The value for “TCATGCAGTAATTAATCAGTGACAGTGAACCTTGTTAGTACGGAGTCACCTAGTGCAG” was 17400 fluorescence intensity (a.u.); that for “AGAAAATTTAATCTTAAATATGGACATTACGAATGTACAACGGAGTCACCTAGTGCAG” was 4110 fluorescence intensity (a.u.); that for “AAAATTTGTCAATAAATATATAGGCAGTCCCGGTCCGTTCCGGAGTCACCTAGTGCAG” was 4490 fluorescence intensity (a.u.).

Turning to “TCCTCAATTAATTGCTGATCCTAATGCAGAGTTTCAGGTGCGGAGTCACCTAGTGCAG”, the binding signal was 35500 fluorescence intensity (a.u.). The value for “TATCACTAATAATTTAGCTCAGTTTGACAAGACGGATATCCGGAGTCACCTAGTGCAG” was 4380 fluorescence intensity (a.u.). On to “TTACCAAATTTCACTGTTAACAGCGGTGCGTGGGTATTGACGGAGTCACCTAGTGCAG”, for which the binding signal is 6390 fluorescence intensity (a.u.). The value for “GGTATAACCTAAAGTTTATCCGTTTGTAGAGCGAATGTTTCGGAGTCACCTAGTGCAG” was 14400 fluorescence intensity (a.u.); that for “CATGGTCAATCTACTCGTTAACGTACATTCACGGTTATTTCGGAGTCACCTAGTGCAG” was 9160 fluorescence intensity (a.u.). Consider “TAATTTAATTTAATTACCTCCCTAATCACTCTCGCTCGCTCGGAGTCACCTAGTGCAG”, for which the binding signal was 46200 fluorescence intensity (a.u.).

For the sequence “GCCTAATTGCTTAATTAGCAGCCAACGGATTCGATTGATCCGGAGTCACCTAGTGCAG”, the binding signal is 53900 fluorescence intensity (a.u.). As for “AGAGATCGATCGATTAATTAGCAACAAGCCAACGACAAGCCGGAGTCACCTAGTGCAG”, the binding signal was 4950 fluorescence intensity (a.u.). For the sequence “CATACATATGTAATTTACTTCGATTCGATTAAATTGGCAGCGGAGTCACCTAGTGCAG”, the binding signal was 7090 fluorescence intensity (a.u.). As for “TCTAATTGGCTTACTTAATATGATTCGATCCTACAACCTCCGGAGTCACCTAGTGCAG”, the figure is 53700 fluorescence intensity (a.u.); as for “TCCACTTGGGTGATTAGAATCTGTCTTCCCTGTTTTAAGCCGGAGTCACCTAGTGCAG”, 7670 fluorescence intensity (a.u.).

On to “GCTGTTTGATCCATAATTTATCCGCGCGTCGTCACTCCGACGGAGTCACCTAGTGCAG”, for which the binding signal was 5840 fluorescence intensity (a.u.). “GTTTTCCTAATTAATTGCTAGCTCGATTTGCTCGGTGATCCGGAGTCACCTAGTGCAG”: the binding signal is 29900 fluorescence intensity (a.u.). On to “TCGTGATTAGAATCTTAATCTCTAGCCTGTCTTTGCTTGCCGGAGTCACCTAGTGCAG”, for which the binding signal was 56200 fluorescence intensity (a.u.).

On to “CTTAATTAGCTCTAGCGAGCTAGCTAGCTTGCTCTGTCTTCGGAGTCACCTAGTGCAG”, for which the binding signal is 24200 fluorescence intensity (a.u.). Consider “CACTTGATTAATTTATCCTCTCCTCGCGTCGCTGTCGCGTCGGAGTCACCTAGTGCAG”, for which the binding signal was 52700 fluorescence intensity (a.u.).

“TAACCTTAATTAATTGATTAAATTACAAATATTCTAGCCCCGGAGTCACCTAGTGCAG”: the binding signal is 44000 fluorescence intensity (a.u.). The value for “AAGATGAGGTGATAGACTGACTAGCACTGAGCTTGCCCGGCGGAGTCACCTAGTGCAG” was 14400 fluorescence intensity (a.u.).

For the sequence “ACTAGACAATTTGAATTTACAACTATATATACTCCCAATCCGGAGTCACCTAGTGCAG”, the binding signal was 3250 fluorescence intensity (a.u.). Turning to “GAACTAGCTTAATTAAACCACAATTAGAATATATGTAGGACGGAGTCACCTAGTGCAG”, the binding signal was 3750 fluorescence intensity (a.u.). The value for “TAAGTAATTATTTATTCTTTTCATATCATTTGATTCATTGCGGAGTCACCTAGTGCAG” was 15400 fluorescence intensity (a.u.).

As to “AAAAGGATATGATTTGAAATGGCATTAAAGTGAATAGGCCCGGAGTCACCTAGTGCAG”, the binding signal is 4540 fluorescence intensity (a.u.). For the sequence “TTAGCGTCTAATTATAGGATTATTTATGATAATATTCGTCCGGAGTCACCTAGTGCAG”, the binding signal is 5680 fluorescence intensity (a.u.). In the case of “TTATGATTTAATTAGCGATTAATTATCCTAATTAGTGATTCGGAGTCACCTAGTGCAG”, the binding signal is 62200 fluorescence intensity (a.u.). As for “ACTCCTGACTTGATTGGCAGTGAGTTGCTCATCTGCCTAGCGGAGTCACCTAGTGCAG”, the figure is 40300 fluorescence intensity (a.u.); as for “CAGTTAATTGAGTTGATGGCCACTCCTCTGCTGCTCGTCGCGGAGTCACCTAGTGCAG”, 60700 fluorescence intensity (a.u.). On to “CTAATGAGCCTAATTAATCCATGATTAGCCTATGTGATGCCGGAGTCACCTAGTGCAG”, for which the binding signal was 43000 fluorescence intensity (a.u.).

In the case of “GCCTAATTAATCCATGATTAGCCTATGTGATGCTATAGTACGGAGTCACCTAGTGCAG”, the binding signal was 52700 fluorescence intensity (a.u.). For “TCTAATTAATCCATGATTAGCCTATGTGATGCTACAGTAACGGAGTCACCTAGTGCAG”, the binding signal is 25100 fluorescence intensity (a.u.).

In the case of “GATTAGGTTAATTGAGATCTGCCTTGCTCTGCTCTGCTCGCGGAGTCACCTAGTGCAG”, the binding signal is 21500 fluorescence intensity (a.u.). As to “TCCAACGGTGCCGCTTAATTAGTGATTAATTATCCTAATTCGGAGTCACCTAGTGCAG”, the binding signal is 16400 fluorescence intensity (a.u.). For the sequence “ATGACTATTTTCACCTATAATTATAAGTTATGGAACAATACGGAGTCACCTAGTGCAG”, the binding signal was 4820 fluorescence intensity (a.u.). As for “AGCAAAATTAACACCGCAATTTGAGCCGGTTACTTCTTTCCGGAGTCACCTAGTGCAG”, the figure is 4830 fluorescence intensity (a.u.); as for “CCGCGATTACAATTAGCGCCGGATTAACCCTGCAATTAGCCGGAGTCACCTAGTGCAG”, 20500 fluorescence intensity (a.u.); as for “TCTGTATGGTCTACTTGTTTGATTGATTGATAATTTTACACGGAGTCACCTAGTGCAG”, 22300 fluorescence intensity (a.u.).

Regarding “CGTAATTAGTAGGTTGATTACTATTTGCTAATCATAAGTGCGGAGTCACCTAGTGCAG”, the binding signal is 65200 fluorescence intensity (a.u.). Turning to “GACTTGTAATTTGTAGCAGTGGTAAGAAATAAATCTGACCCGGAGTCACCTAGTGCAG”, the binding signal was 3900 fluorescence intensity (a.u.).

These data come from PMC7819943, “Rice protein-binding microarrays: a tool to detect cis-acting elements near promoter regions in rice”.
